D2 antag = antagonists of human D2 dopamine receptor. P14416. HEK293 TREx D2 cells, calcium flux, dopamine EC80. inhibition, % at 10 µM. actives 2% (n = 340,000); in the data active = inhibition above about 30%; inactive = below that, where a call was filed; note: 0% is about no effect
Target sequence (P14416 whole entry, looked up): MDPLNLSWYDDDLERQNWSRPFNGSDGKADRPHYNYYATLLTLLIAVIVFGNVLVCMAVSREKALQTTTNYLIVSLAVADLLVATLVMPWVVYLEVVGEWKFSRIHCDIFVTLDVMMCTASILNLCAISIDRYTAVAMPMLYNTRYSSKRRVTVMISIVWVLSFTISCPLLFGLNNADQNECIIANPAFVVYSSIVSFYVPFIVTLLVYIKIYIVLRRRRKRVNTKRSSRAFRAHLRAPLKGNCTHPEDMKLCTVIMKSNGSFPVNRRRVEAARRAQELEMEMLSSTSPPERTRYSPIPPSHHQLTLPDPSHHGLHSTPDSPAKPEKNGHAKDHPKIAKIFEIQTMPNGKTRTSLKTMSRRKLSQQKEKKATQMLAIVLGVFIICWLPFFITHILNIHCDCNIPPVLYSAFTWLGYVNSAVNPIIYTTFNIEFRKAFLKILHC
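Antagonism is scored as inhibition of an EC80 dopamine-evoked calcium signal in a force-coupled, tetracycline-inducible HEK293 T-REx D2 line, with compound present 180 s before agonist.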
D2 ag-1 = activates the human D2 dopamine receptor; P14416; DiscoveRx PathHunter D2 beta-arrestin, luminescence, 90 min; 100% = 57 uM dopamine signal; activation, % (concentration not given with the values); actives 0.084% (n = 360,000); in the data active = activation above about 40%; inconclusive = between about 15% and that limit
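Agonist mode: compounds alone added to overnight-plated D2 PathHunter cells for 90 min at 37 C, with 57 uM final dopamine (EC100) defining full response. Beta-arrestin recruitment detected by chemiluminescent reagent, read after 1 h at ambient temperature.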
D2 PAM-1 = potentiates the human D2 dopamine receptor allosterically; actives 0.23% (n = 360,000); AID 624464; potentiation, % (concentration not given with the values); P14416; DiscoveRx D2 beta-arrestin cells, luminescence, 90 min; 100% = 57 uM dopamine signal; in the data active = potentiation above about 50%; inconclusive = mostly about 30% to 49%
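PathHunter beta-arrestin assay in DiscoveRx D2 cells. Compounds were added with an EC20 of dopamine (50 nM final) for 90 min at 37 deg C. Luminescence was read 1 h after detection reagent, with 57 uM dopamine as the EC100 control.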
D2 ag-2 = D2 dopamine receptor (human) agonism. AID 485358. P14416. actives 0.53% (n = 340,000). activation, % at 2 µM. HEK293 T-REx D2 cells, calcium flux agonist mode;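 active = activation over 3 SD above normal in the single-dose calcium agonist read, cut at about 30% in these data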; note: 0% is about no effect
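Tetracycline-induced HEK293 Trex cells with D2 receptor force-coupled to calcium signaling, plated overnight at 30 C and loaded with no-wash calcium dye. Calcium flux read kinetically for 180 s after compound addition; responses flag agonists.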
D2 PAM-2 = positive allosteric modulators of human D2 dopamine receptor. HEK293 T-REx D2, calcium flux, EC20 dopamine potentiation. potentiation, % at 10 µM. actives 0.34% (n = 340,000). AID 485347;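 active = potentiation over 3 SD above the plate norm, cut at about 30% in these data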; note: 0% is about no effect
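Tetracycline-induced HEK293 T-REx cells force-coupled to calcium signalling expressed D2; compounds were pin-added after a 10 s baseline, read kinetically 180 s, then an EC20 dopamine challenge followed with a further 180 s calcium read.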
* = called active by the depositor. In the library only some 2.4% were active in any assay of this set; here they are far more common.

For CC1Oc2ccccc2N(CC(=O)NCc2ccccc2)C1=O (stereo not given) the results were D2 antag -16, D2 ag-1 -5, D2 PAM-1 -9, D2 ag-2 -1 and D2 PAM-2 1.
O=C(c1ccc(Cl)cc1)c1ccccc1C(=O)N1CCOCC1 was read as D2 antag 0, D2 ag-1 -1, D2 PAM-1 -2, D2 ag-2 0 and D2 PAM-2 8.
`Cc1ccc(-c2nn(-c3ccccc3)cc2C(=O)NCCCN2CCOCC2)cc1` gave D2 antag 31*, D2 ag-1 7, D2 PAM-1 -39, D2 ag-2 0 and D2 PAM-2 -15.
Screening Cc1ccc(-n2ccn(CC(=O)c3ccc(F)cc3)c(=O)c2=O)cc1C returned D2 ag-2 -1.
CCc1ccccc1NC(=S)NC1CC2CCC(C1)N2Cc1ccc(F)cc1 (stereo not given) was read as D2 antag 78*, D2 ag-1 0, D2 PAM-1 -6, D2 ag-2 1 and D2 PAM-2 -28.
For CN(C)CCCN1c2ccccc2Sc2ccc3ccccc3c21 the results were D2 ag-1 -1 and D2 PAM-1 -28.
For Cc1ccc(-c2cc(C(F)(F)F)n3nc(C(=O)Nc4sc5c(c4C#N)CCC(C)C5)cc3n2)cc1 (stereo not given) the results were D2 ag-2 0 and D2 PAM-2 22.
COc1ccccc1NC(=O)C1=C(C)Nc2nc(-c3ccco3)nn2C1c1cccc(C)c1 (stereo not given) was read as D2 ag-2 -1 and D2 PAM-2 -4.
`COc1ccc(NC(=O)C2CCCO2)cc1Cl` (stereo not given) gave D2 antag 31*, D2 ag-1 -2, D2 PAM-1 -4, D2 ag-2 0 and D2 PAM-2 -14.
For Cc1cc(NC(=O)CCc2ccc(-c3ccccc3)o2)no1 the results were D2 antag 33*, D2 ag-1 -6, D2 PAM-1 -19, D2 ag-2 0 and D2 PAM-2 -16.
CCOc1ccccc1OCCN1CCC(Cc2ccccc2)CC1 was read as D2 antag 64*, D2 ag-1 0, D2 PAM-1 -19, D2 ag-2 -2 and D2 PAM-2 -18.
Screening Cc1cc(C)c(OCCCCN(C)Cc2ccccc2)c(C)c1 returned D2 antag 33*, D2 ag-1 -4, D2 PAM-1 -83, D2 ag-2 -1 and D2 PAM-2 -25.
`CCN(CC)CCCNC(=O)c1nn(C)c2c1CSc1ccccc1-2` gave D2 ag-2 0 and D2 PAM-2 -5.
For CCCn1c(C2CCCN2c2nc(C)cs2)nc2cc(Cl)c(Cl)cc21 (stereo not given) the results were D2 antag 9, D2 ag-1 -1, D2 PAM-1 -16, D2 ag-2 -1 and D2 PAM-2 -8.
Screening O=C1C(=O)c2c(ccc3ccccc23)-c2ccccc21 returned D2 ag-1 inconclusive and D2 PAM-1 59*.
`Cc1ccc(S(=O)(=O)N/N=C\c2ccc([N+](=O)[O-])o2)cc1` gave D2 antag 6, D2 ag-1 0, D2 PAM-1 1, D2 ag-2 -1 and D2 PAM-2 -3.
For COc1ccc(CCNC(=O)c2nc(SCc3ccc(C)cc3)ncc2Cl)cc1OC the results were D2 ag-2 0 and D2 PAM-2 -5.
COc1ccc(CN2CCC(C(=O)c3ccc(F)cc3)CC2)cc1 was read as D2 antag 78*, D2 ag-1 3, D2 PAM-1 -83, D2 ag-2 1 and D2 PAM-2 -31.
COCC(=O)Nc1cccc(C(F)(F)F)c1 was read as D2 antag -8, D2 ag-1 -6, D2 PAM-1 -16, D2 ag-2 1 and D2 PAM-2 33*.
For CC(C)(C)NC(=O)C1CCCN(S(=O)(=O)c2ccc(-n3cnnn3)cc2)C1 (stereo not given) the results were D2 antag 32*, D2 ag-1 1, D2 PAM-1 -5, D2 ag-2 0 and D2 PAM-2 7.
Screening CC1(C)Cc2c(sc(/N=C/N3CCCC3)c2C#N)C(C)(C)N1 returned D2 antag 33*, D2 ag-1 -4, D2 PAM-1 2, D2 ag-2 0 and D2 PAM-2 -5.
For Cc1ccc(C(=O)c2oc3ccccc3c2NC(=O)COc2ccccc2Cl)cc1 the results were D2 ag-2 1 and D2 PAM-2 -2.
Screening Cc1ccn2c(Nc3c(C)cccc3C)c(-c3ccc(Cl)s3)nc2c1 returned D2 ag-2 3 and D2 PAM-2 0.
COCC(C)n1c(SCc2ccc(OC)c(F)c2)nc2ccccc2c1=O (stereo not given) was read as D2 ag-1 3 and D2 PAM-1 9.
`COc1ccc(CCNC(=O)Cn2nnc(C(=O)Nc3ccc(Br)cc3)c2N)cc1OC` gave D2 antag -43, D2 ag-1 13, D2 PAM-1 -2, D2 ag-2 1 and D2 PAM-2 56*.
For COc1ccc(C(=O)Oc2c(Sc3ccc(C)cc3)c(C)nn2C(C)(C)C)c(OC)c1 the results were D2 ag-2 3 and D2 PAM-2 23.
For O=C(NCc1ccccc1Cl)c1ccccc1NC(=O)c1nsc2ccccc12 the results were D2 ag-2 1 and D2 PAM-2 9.
For CCSc1ncc(Cl)c(C(=O)N(Cc2ccc(N(C)C)cc2)Cc2ccco2)n1 the results were D2 ag-2 -1.
Screening O=C(CN1C(=O)NC2(CCCCCC2)C1=O)Nc1ccc(Br)cc1Br returned D2 antag 37*, D2 ag-1 -1, D2 PAM-1 2, D2 ag-2 0 and D2 PAM-2 16.
CN1C(=O)C2(C(C#N)=C(N)N(c3cc(Cl)cc(Cl)c3)C3=C2C(=O)CC(C)(C)C3)c2ccccc21 (stereo not given) was read as D2 antag 33*, D2 ag-1 1, D2 PAM-1 15, D2 ag-2 1 and D2 PAM-2 -2.
O=c1c2ccsc2ncn1Cc1ccc(Cl)cc1 was read as D2 antag 38*, D2 ag-1 -8, D2 PAM-1 -2, D2 ag-2 1 and D2 PAM-2 3.
Screening CCCN1C2CCCC1CC(NC(=S)Nc1cccc(C)c1C)C2 (stereo not given) returned D2 antag -16, D2 ag-1 -3, D2 PAM-1 -13, D2 ag-2 0 and D2 PAM-2 -10.

Compound activity from PubChem BioAssay.
